# Tests used:
# Details in all cases: concentration: 1 μM,replicates: in singlicate; n = 1
# [1] = system: PIK3C2G
# [2] = system: PIK3CA
# [3] = system: PIK3CB
# [4] = system: PIK3CD
# [5] = system: PIK3CG
# [6] = system: T1, PIK4CB
# T1 construct: gene PI4KB
# [7] = system: PIKFYVE
# [8] = system: PIM1
# [9] = system: PIM2
# [10] = system: PIM3
# [11] = system: PIP5K1A
# [12] = system: PIP5K1C
# [13] = system: PIP5K2B
# [14] = system: T2, PIP5K2C
# T2 construct: gene PIP4K2C
# [15] = system: T3, PKAC-alpha
# T3 construct: gene PRKACA
# [16] = system: T4, PKAC-beta
# T4 construct: gene PRKACB
# [17] = system: PKMYT1
# [18] = system: PKN1
# [19] = system: PKN2
# [20] = system: PLK1
# 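Further: KINOMEscan kinase panel screen.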
Compound,%Inh [1],%Inh [2],%Inh [3],%Inh [4],%Inh [5],%Inh [6],%Inh [7],%Inh [8],%Inh [9],%Inh [10],%Inh [11],%Inh [12],%Inh [13],%Inh [14],%Inh [15],%Inh [16],%Inh [17],%Inh [18],%Inh [19],%Inh [20]
CC(C)N1C(=O)Cc2cc(Nc3ncc(C(F)(F)F)c(NCc4cccc(S(C)(=O)=O)c4)n3)ccc21,28%,6%,29%,0%,5%,28%,27%,5%,0%,9%,34%,0%,57%,52%,0%,0%,15%,24%,7%,28%
CN(C)CCOc1ccc(-c2cc(-c3c[nH]nc3-c3ccccn3)ccn2)cc1 [GW835314],5%,0%,11%,2%,0%,36%,0%,13%,0%,0%,0%,16%,26%,8%,10%,0%,0%,100%,3%,42%
Cl.Cl.NC[C@H](Cc1ccc(C(F)(F)F)cc1)NC(=O)c1cc(Br)c(-c2ccnc3[nH]ccc23)s1 [GSK1487252],61%,0%,0%,0%,0%,0%,12%,35%,0%,0%,0%,22%,39%,3%,99.4%,98.8%,10%,12%,79%,0%
Cc1n[nH]c2ccc(-c3cc(OC[C@@H](N)Cc4ccccc4)cnc3-c3ccoc3)cc12.O=C(O)C(F)(F)F.O=C(O)C(F)(F)F [GSK507358],0%,0%,0%,0%,0%,0%,8%,29%,90%,47%,0%,38%,41%,31%,98.9%,98%,0%,33%,9%,3%
CCN(CC)CCOc1ccc(Nc2ncc3cc(-c4c(Cl)cccc4Cl)c(=O)n(C)c3n2)cc1 [SB-601273],11%,6%,30%,40%,21%,5%,48%,0%,0%,0%,72%,82%,16%,90.7%,26%,0%,98.6%,57%,6%,26%
Cl.Cl.NC[C@H](CC1CCCCC1)NC(=O)c1cc(Br)c(-c2ccnc3[nH]ccc23)s1 [GSK1581427],0%,0%,0%,0%,0%,1%,0%,1%,0%,0%,63%,35%,89%,36%,99.5%,99.6%,0%,31%,82%,0%
C[C@H]1Oc2cc(cnc2N)-c2c(nn(C)c2C#N)CN(C)C(=O)c2ccc(F)cc21,20%,0%,0%,0%,0%,0%,19%,21%,19%,12%,0%,44%,0%,0%,18%,0%,33%,12%,0%,0%
CNC(=O)c1ccccc1Sc1ccc2c(/C=C/c3ccccn3)n[nH]c2c1,0%,0%,0%,11%,2%,0%,43%,0%,0%,6%,12%,0%,12%,0%,0%,0%,100%,0%,0%,0%
CCN(CC)CCCCNc1ncc2cc(-c3c(Cl)cccc3Cl)c(NC(=O)NC(C)(C)C)nc2n1,6%,8%,91.6%,15%,2%,0%,21%,0%,13%,0%,0%,0%,0%,3%,11%,0%,0%,0%,4%,0%
Cc1ccc(-n2nc(C(C)(C)C)cc2NC(=O)Nc2ccc(OCCN3CCOCC3)c3ccccc23)cc1 [GW839464],0%,0%,0%,0%,0%,0%,0%,0%,9%,0%,0%,37%,23%,19%,0%,34%,21%,100%,0%,24%
CN(C)CC(O)COc1ccc(Nc2nccc(-c3cnn4nc(N5CCOCC5)ccc34)n2)cc1 (stereo not shown) [GW767488],20%,33%,35%,37%,63%,46%,68%,15%,0%,35%,37%,24%,77%,82%,0%,0%,9%,13%,38%,37%
O=C(NCCNc1ccnc(NCc2ccc(F)cc2)n1)c1cc2ccccc2s1 [GSK1379944],0%,0%,0%,0%,0%,5%,0%,0%,0%,0%,0%,100%,20%,12%,7%,14%,74%,0%,0%,0%
Nc1nc(Nc2ccccc2)cc(-c2ccc3c(N)n[nH]c3c2)n1 [GSK2225749],20%,0%,0%,22%,0%,15%,27%,12%,0%,0%,46%,82%,38%,61%,0%,0%,0%,50%,0%,0%
Cc1occc1-c1nc(N)c(OC[C@@H](N)Cc2c[nH]c3ccccc23)cc1-c1cc2c(C)n[nH]c2cn1 [GSK1660450],7%,0%,0%,10%,0%,0%,0%,97.3%,99.2%,97.7%,65%,42%,11%,0%,99.9%,99.3%,24%,63%,22%,57%
C[C@@H]1CCN(C(=O)CC#N)C[C@@H]1N(C)c1ncnc2[nH]ccc12,0%,0%,0%,0%,0%,0%,36%,0%,0%,0%,0%,0%,0%,0%,0%,0%,20%,,,0%
CC(C)Nc1cc(-c2ccc3c(N)n[nH]c3c2)nc(N)n1 [GSK2221681],0%,0%,0%,0%,0%,7%,0%,15%,0%,0%,56%,28%,32%,0%,0%,0%,0%,29%,0%,0%
NC(=O)c1cc(-c2ccccc2)cc2c(C3CCNCC3)c[nH]c12 [GSK301362],0%,0%,0%,6%,2%,0%,0%,17%,0%,7%,0%,33%,14%,75%,0%,11%,17%,50%,0%,10%
Cl.Cl.Nc1nc(-c2ccc3c(N)n[nH]c3c2)cc(N2CCCC(NC(=O)c3ccccc3)C2)n1 (stereo not shown) [GSK2286775],43%,14%,0%,2%,4%,27%,6%,25%,0%,25%,56%,55%,38%,25%,0%,0%,5%,41%,0%,0%
C=CC(=O)Nc1cc2c(Nc3ccc(F)c(Cl)c3)ncnc2cc1OCCCN1CCOCC1 [GW781483],0%,0%,60%,0%,42%,21%,20%,2%,0%,0%,18%,0%,0%,27%,11%,10%,20%,18%,0%,0%
Cc1cc2cn[nH]c2cc1-c1cccc2c(N)c(C(N)=O)nnc12,13%,0%,0%,46%,0%,26%,0%,0%,0%,0%,16%,0%,0%,10%,1%,0%,0%,0%,0%,15%
Cc1cc(C(=O)Nc2ccc(Oc3ccc4nc(NC(=O)C5CC5)cn4n3)cc2)nn1-c1ccccc1,2%,0%,0%,0%,0%,0%,1%,2%,2%,0%,3%,27%,50%,22%,0%,21%,0%,0%,11%,0%
Cl.Oc1cc(-c2nc(-c3ccccc3)[nH]c2-c2ccncc2)ccc1Cl [SB-386023],19%,0%,14%,0%,0%,14%,87%,0%,3%,0%,30%,0%,16%,0%,5%,1%,0%,0%,33%,1%
Cc1ccc2c(-c3ccncc3)c(-c3ccc(F)cc3)nn2c1.Cl [GW461484],0%,0%,25%,0%,1%,0%,0%,0%,0%,16%,24%,24%,31%,10%,18%,22%,0%,0%,8%,0%
O=C(NCCCN1CCOC1=O)c1cnc(NCc2cc(Cl)ccc2Cl)nc1NC1CCCC1,8%,0%,2%,0%,0%,12%,36%,9%,16%,10%,0%,39%,0%,7%,4%,6%,27%,0%,10%,0%
CCn1c(-c2nonc2N)nc2c(C#CC(C)(C)O)nc(OCCN)cc21.Cl.Cl [GSK902056],0%,0%,0%,5%,0%,9%,19%,25%,0%,11%,1%,86%,9%,13%,67%,81%,8%,8%,0%,0%
C[C@@H](Oc1cc(-c2cnn(C3CCNCC3)c2)cnc1N)c1c(Cl)ccc(F)c1Cl,8%,14%,18%,0%,9%,3%,5%,0%,0%,3%,0%,0%,79%,0%,0%,0%,0%,2%,0%,0%
COc1ccc(C[C@@H](CN)NC(=O)c2cc(Br)c(-c3ccnc4[nH]ccc34)s2)cc1.Cl.Cl [GSK1389063],0%,0%,52%,2%,0%,19%,0%,34%,0%,6%,46%,30%,64%,59%,99.7%,99.7%,0%,95.8%,90%,0%
